Source: the supplement of paper PMC7411640
Structures can show the parent of a compound that is named as a salt.

System: MDA-MB-468
Assay: phospho-S6 immunofluorescence (DAPI-normalised), per-plate z-score; higher = higher phospho-S6 signal (less pathway suppression)
Settings: 24 h
Description: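 GPCR-targeted compound library (MedChemExpress HY-L006) tested on MDA-MB-468 PTEN-null TNBC cells in 384-well plates at 0.1, 1 or 10 uM, combined with vehicle, GDC0941 450 nM or lapatinib 1 uM, for 24 h. Phospho-S6 (S240/244) immunofluorescence normalised to DAPI and expressed as a per-plate z-score; values are the mean of biological triplicates.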

Row | SMILES | phospho-S6 immunofluorescence (z-score) (co-treatment: GDC0941 450 nM) | phospho-S6 immunofluorescence (z-score) (co-treatment: lapatinib 1 uM) | phospho-S6 immunofluorescence (z-score) (co-treatment: vehicle)
1 | CCCC(C)(C)c1ccc2c(c1)OC(C)(C)[C@@H]1CC=C(C)C[C@@H]21 (compound 10 µM) | 2.38 | 1.8 | 2.21
2 | C[N@+]1(CC2CC2)CC[C@]23c4c5ccc(O)c4O[C@H]2C(=O)CC[C@@]3(O)[C@H]1C5 [Methylnaltrexone (Bromide)] (compound 10 µM) | 0.46 | 0.44 | -0.66
3 | O=C(O[C@H]1CN2CCC1CC2)N(Cc1cc(F)c(F)c(F)c1)c1cccc(F)c1 [Tarafenacin (D-tartrate)] (compound 10 µM) | 0.34 | -1.58 | 1.05
4 | CN1[C@@H]2CC[C@H]1C[C@@H](OC(=O)[C@H](CO)c1ccccc1)C2 [L-Hyoscyamine] (compound 10 µM) | 0.17 | 0.67 | 0.91
5 | Cc1cccc([C@H](C)c2c[nH]cn2)c1C [Dexmedetomidine (hydrochloride)] (compound 10 µM) | 0.32 | 0.38 | 1.08
6 | CNCC(O)c1ccc(O)cc1 (configuration not stated) [Synephrine (hydrochloride)] (compound 10 µM) | 1.02 | 0.35 | 0.24
7 | CNC(C)Cc1ccccc1OC (configuration not stated) [Methoxyphenamine (Hydrochloride)] (compound 10 µM) | 0.57 | -0.2 | 0.23
8 | CC(C)C[C@H]1C(=O)N2CCC[C@H]2[C@]2(O)O[C@](NC(=O)[C@@H]3C=C4c5cccc6[nH]c(Br)c(c56)C[C@H]4N(C)C3)(C(C)C)C(=O)N12 [Bromocriptine (mesylate)] (compound 10 µM) | -3.83 | -3.57 | -1.61
9 | Cc1cccc(C(C)c2c[nH]cn2)c1C (configuration not stated) [Medetomidine (hydrochloride)] (compound 10 µM) | 0.08 | 0.79 | 0.41
10 | CC(C)(C)NCC(O)c1ccc(O)cc1Cl (configuration not stated) (compound 10 µM) | 0.77 | 0.7 | 0.14
11 | CN1CCC(C(=O)c2cccc(NC(=O)c3c(F)cc(F)cc3F)n2)CC1 [Lasmiditan (hydrochloride)] (compound 10 µM) | -2.08 | -3.95 | -0.09
12 | CCN(CCCCO)C(C)Cc1ccc(O)cc1 (configuration not stated) [O-desmethyl Mebeverine alcohol (hydrochloride)] (compound 10 µM) | -0.73 | -0.03 | -0.64
13 | CN(C)CCN(C)CCc1ccc(Cl)c(Cl)c1 [BD-1047 (dihydrobromide)] (compound 10 µM) | 0.39 | -1.41 | -0.85
14 | COc1ccc2c(c1OC)CN1CCc3cc4c(cc3C1C2)OCO4 (configuration not stated) [Tetrahydroberberine] (compound 10 µM) | -0.04 | -1.09 | -0.52
